# ChEMBL document CHEMBL1961873, “Compounds: GSK PKIS; Assays: Nanosyn kinase panel” (2012)
# Columns and labels:
# [1] = target: Glycogen synthase kinase-3 alpha (Homo sapiens) (UniProt P49840); settings: at 0.1 µM
# [2] = target: Glycogen synthase kinase-3 alpha (Homo sapiens) (UniProt P49840); settings: at 1 µM
# [3] = target: Glycogen synthase kinase-3 beta (Homo sapiens) (UniProt P49841); settings: at 0.1 µM
# [4] = target: Glycogen synthase kinase-3 beta (Homo sapiens) (UniProt P49841); settings: at 1 µM
# [5] = target: Homeodomain-interacting protein kinase 1 (Homo sapiens) (UniProt Q86Z02); settings: at 0.1 µM
# [6] = target: Homeodomain-interacting protein kinase 1 (Homo sapiens) (UniProt Q86Z02); settings: at 1 µM
# [7] = target: Homeodomain-interacting protein kinase 4 (Homo sapiens) (UniProt Q8NE63); settings: at 0.1 µM
# [8] = target: Homeodomain-interacting protein kinase 4 (Homo sapiens) (UniProt Q8NE63); settings: at 1 µM
# [9] = target: Mitogen-activated protein kinase 9 (Homo sapiens) (UniProt P45984); settings: at 0.1 µM
# [10] = target: Mitogen-activated protein kinase 9 (Homo sapiens) (UniProt P45984); settings: at 1 µM
# [11] = target: Mitogen-activated protein kinase 1 (Homo sapiens) (UniProt P28482); settings: at 0.1 µM
# [12] = target: Mitogen-activated protein kinase 1 (Homo sapiens) (UniProt P28482); settings: at 1 µM
# [13] = target: Mitogen-activated protein kinase 3 (Homo sapiens) (UniProt P27361); settings: at 0.1 µM
# [14] = target: Mitogen-activated protein kinase 3 (Homo sapiens) (UniProt P27361); settings: at 1 µM
# [15] = target: SRSF protein kinase 3 (Homo sapiens) (UniProt Q9UPE1); settings: at 0.1 µM
# [16] = target: SRSF protein kinase 3 (Homo sapiens) (UniProt Q9UPE1); settings: at 1 µM
# [17] = target: Mitogen-activated protein kinase 14 (Homo sapiens) (UniProt Q16539); settings: at 0.1 µM
# [18] = target: Mitogen-activated protein kinase 14 (Homo sapiens) (UniProt Q16539); settings: at 1 µM
# [19] = target: Mitogen-activated protein kinase 11 (Homo sapiens) (UniProt Q15759); settings: at 0.1 µM
# [20] = target: Mitogen-activated protein kinase 11 (Homo sapiens) (UniProt Q15759); settings: at 1 µM
# [21] = target: Mitogen-activated protein kinase 13 (Homo sapiens) (UniProt O15264); settings: at 0.1 µM
# [22] = target: Mitogen-activated protein kinase 13 (Homo sapiens) (UniProt O15264); settings: at 1 µM
# [23] = target: Mitogen-activated protein kinase 12 (Homo sapiens) (UniProt P53778); settings: at 0.1 µM
# [24] = target: Mitogen-activated protein kinase 12 (Homo sapiens) (UniProt P53778); settings: at 1 µM
# [25] = target: SRSF protein kinase 1 (Homo sapiens) (UniProt Q96SB4); settings: at 0.1 µM
# [26] = target: SRSF protein kinase 1 (Homo sapiens) (UniProt Q96SB4); settings: at 1 µM
# [27] = target: Phosphatidylinositol 4,5-bisphosphate 3-kinase catalytic subunit alpha isoform (Homo sapiens) (UniProt P42336); settings: at 0.1 µM
# [28] = target: Phosphatidylinositol 4,5-bisphosphate 3-kinase catalytic subunit alpha isoform (Homo sapiens) (UniProt P42336); settings: at 1 µM
# [29] = target: Phosphatidylinositol 4,5-bisphosphate 3-kinase catalytic subunit delta isoform (Homo sapiens) (UniProt O00329); settings: at 0.1 µM
# [30] = target: Phosphatidylinositol 4,5-bisphosphate 3-kinase catalytic subunit delta isoform (Homo sapiens) (UniProt O00329); settings: at 1 µM
# [31] = target: Phosphatidylinositol 4-kinase beta (Homo sapiens) (UniProt Q9UBF8); settings: at 0.1 µM
# [32] = target: Phosphatidylinositol 4-kinase beta (Homo sapiens) (UniProt Q9UBF8); settings: at 1 µM
# [33] = target: Sphingosine kinase 1 (Homo sapiens) (UniProt Q9NYA1); settings: at 0.1 µM
# [34] = target: Sphingosine kinase 1 (Homo sapiens) (UniProt Q9NYA1); settings: at 1 µM
# [35] = target: Sphingosine kinase 2 (Homo sapiens) (UniProt Q9NRA0); settings: at 0.1 µM
# [36] = target: Sphingosine kinase 2 (Homo sapiens) (UniProt Q9NRA0); settings: at 1 µM
# [37] = target: Casein kinase II subunit alpha (Homo sapiens) (UniProt P68400); settings: at 0.1 µM
# [38] = target: Casein kinase II subunit alpha (Homo sapiens) (UniProt P68400); settings: at 1 µM
# [39] = target: Inhibitor of nuclear factor kappa-B kinase subunit alpha (Homo sapiens) (UniProt O15111); settings: at 0.1 µM
# [40] = target: Inhibitor of nuclear factor kappa-B kinase subunit alpha (Homo sapiens) (UniProt O15111); settings: at 1 µM
# [41] = target: Inhibitor of nuclear factor kappa-B kinase subunit beta (Homo sapiens) (UniProt O14920); settings: at 0.1 µM
# [42] = target: Inhibitor of nuclear factor kappa-B kinase subunit beta (Homo sapiens) (UniProt O14920); settings: at 1 µM
# [43] = target: Inhibitor of nuclear factor kappa-B kinase subunit epsilon (Homo sapiens) (UniProt Q14164); settings: at 0.1 µM
# [44] = target: Inhibitor of nuclear factor kappa-B kinase subunit epsilon (Homo sapiens) (UniProt Q14164); settings: at 1 µM
# [45] = target: Serine/threonine-protein kinase Nek1 (Homo sapiens) (UniProt Q96PY6); settings: at 0.1 µM
# [46] = target: Serine/threonine-protein kinase Nek1 (Homo sapiens) (UniProt Q96PY6); settings: at 1 µM
# [47] = target: Serine/threonine-protein kinase Nek2 (Homo sapiens) (UniProt P51955); settings: at 0.1 µM
# [48] = target: Serine/threonine-protein kinase Nek2 (Homo sapiens) (UniProt P51955); settings: at 1 µM
# [49] = target: Serine/threonine-protein kinase Nek6 (Homo sapiens) (UniProt Q9HC98); settings: at 0.1 µM
# [50] = target: Serine/threonine-protein kinase Nek6 (Homo sapiens) (UniProt Q9HC98); settings: at 1 µM
# [51] = target: Serine/threonine-protein kinase Nek7 (Homo sapiens) (UniProt Q8TDX7); settings: at 0.1 µM
# [52] = target: Serine/threonine-protein kinase Nek7 (Homo sapiens) (UniProt Q8TDX7); settings: at 1 µM
# [53] = target: Serine/threonine-protein kinase Nek9 (Homo sapiens) (UniProt Q8TD19); settings: at 0.1 µM
# [54] = target: Serine/threonine-protein kinase Nek9 (Homo sapiens) (UniProt Q8TD19); settings: at 1 µM
# [55] = target: Serine/threonine-protein kinase PLK1 (Homo sapiens) (UniProt P53350); settings: at 0.1 µM
# [56] = target: Serine/threonine-protein kinase PLK1 (Homo sapiens) (UniProt P53350); settings: at 1 µM
# Chain of Serine/threonine-protein kinase Nek1 (Homo sapiens) (Q96PY6 whole entry): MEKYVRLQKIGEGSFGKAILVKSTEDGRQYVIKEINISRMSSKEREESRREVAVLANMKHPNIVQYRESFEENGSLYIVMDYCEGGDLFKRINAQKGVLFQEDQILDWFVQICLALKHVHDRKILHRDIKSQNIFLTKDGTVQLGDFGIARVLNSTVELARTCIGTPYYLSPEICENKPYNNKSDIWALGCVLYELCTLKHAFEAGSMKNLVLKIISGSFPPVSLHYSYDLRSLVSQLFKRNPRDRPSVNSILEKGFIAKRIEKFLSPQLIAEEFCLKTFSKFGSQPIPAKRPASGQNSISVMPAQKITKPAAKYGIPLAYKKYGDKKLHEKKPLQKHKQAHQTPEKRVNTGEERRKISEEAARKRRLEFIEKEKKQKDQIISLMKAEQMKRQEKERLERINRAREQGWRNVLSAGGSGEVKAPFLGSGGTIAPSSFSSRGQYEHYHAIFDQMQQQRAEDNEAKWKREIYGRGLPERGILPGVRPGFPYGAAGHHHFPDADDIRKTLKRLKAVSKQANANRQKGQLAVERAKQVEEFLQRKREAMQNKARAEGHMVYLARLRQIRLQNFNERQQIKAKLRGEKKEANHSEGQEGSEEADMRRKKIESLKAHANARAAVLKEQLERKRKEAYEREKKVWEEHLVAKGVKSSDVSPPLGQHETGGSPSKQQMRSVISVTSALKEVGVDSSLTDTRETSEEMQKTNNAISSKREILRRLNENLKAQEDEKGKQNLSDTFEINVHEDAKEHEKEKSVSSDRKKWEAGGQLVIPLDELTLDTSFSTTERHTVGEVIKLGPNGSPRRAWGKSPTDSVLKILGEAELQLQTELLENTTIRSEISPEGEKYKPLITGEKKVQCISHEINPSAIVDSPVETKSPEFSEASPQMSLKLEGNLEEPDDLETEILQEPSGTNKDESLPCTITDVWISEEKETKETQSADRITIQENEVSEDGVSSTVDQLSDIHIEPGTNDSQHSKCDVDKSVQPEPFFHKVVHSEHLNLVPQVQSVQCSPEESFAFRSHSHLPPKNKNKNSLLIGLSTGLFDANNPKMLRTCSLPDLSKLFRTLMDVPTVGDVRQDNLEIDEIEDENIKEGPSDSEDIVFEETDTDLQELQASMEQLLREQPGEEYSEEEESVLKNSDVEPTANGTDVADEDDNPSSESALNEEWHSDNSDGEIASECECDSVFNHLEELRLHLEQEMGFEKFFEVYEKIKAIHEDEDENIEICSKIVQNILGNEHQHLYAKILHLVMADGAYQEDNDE
# Chain of SRSF protein kinase 1 (Homo sapiens) (Q96SB4 whole entry, canonical isoform): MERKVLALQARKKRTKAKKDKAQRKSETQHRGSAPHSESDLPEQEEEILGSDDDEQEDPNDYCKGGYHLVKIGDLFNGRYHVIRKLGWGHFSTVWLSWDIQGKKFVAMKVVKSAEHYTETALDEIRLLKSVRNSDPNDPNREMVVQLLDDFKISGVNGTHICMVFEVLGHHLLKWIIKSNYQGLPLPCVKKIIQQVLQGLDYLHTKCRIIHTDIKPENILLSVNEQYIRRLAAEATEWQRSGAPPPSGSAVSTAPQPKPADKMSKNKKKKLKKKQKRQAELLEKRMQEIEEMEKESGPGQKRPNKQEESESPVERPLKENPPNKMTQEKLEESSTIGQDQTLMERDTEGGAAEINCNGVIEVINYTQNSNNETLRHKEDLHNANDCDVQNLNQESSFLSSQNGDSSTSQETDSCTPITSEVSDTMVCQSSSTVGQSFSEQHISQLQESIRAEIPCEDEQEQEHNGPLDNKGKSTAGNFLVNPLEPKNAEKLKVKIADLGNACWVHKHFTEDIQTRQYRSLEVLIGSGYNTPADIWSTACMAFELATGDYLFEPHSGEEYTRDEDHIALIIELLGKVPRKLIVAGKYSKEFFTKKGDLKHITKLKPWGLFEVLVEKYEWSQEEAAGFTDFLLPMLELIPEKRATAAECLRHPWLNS
# Chain of Inhibitor of nuclear factor kappa-B kinase subunit beta (Homo sapiens) (O14920 whole entry): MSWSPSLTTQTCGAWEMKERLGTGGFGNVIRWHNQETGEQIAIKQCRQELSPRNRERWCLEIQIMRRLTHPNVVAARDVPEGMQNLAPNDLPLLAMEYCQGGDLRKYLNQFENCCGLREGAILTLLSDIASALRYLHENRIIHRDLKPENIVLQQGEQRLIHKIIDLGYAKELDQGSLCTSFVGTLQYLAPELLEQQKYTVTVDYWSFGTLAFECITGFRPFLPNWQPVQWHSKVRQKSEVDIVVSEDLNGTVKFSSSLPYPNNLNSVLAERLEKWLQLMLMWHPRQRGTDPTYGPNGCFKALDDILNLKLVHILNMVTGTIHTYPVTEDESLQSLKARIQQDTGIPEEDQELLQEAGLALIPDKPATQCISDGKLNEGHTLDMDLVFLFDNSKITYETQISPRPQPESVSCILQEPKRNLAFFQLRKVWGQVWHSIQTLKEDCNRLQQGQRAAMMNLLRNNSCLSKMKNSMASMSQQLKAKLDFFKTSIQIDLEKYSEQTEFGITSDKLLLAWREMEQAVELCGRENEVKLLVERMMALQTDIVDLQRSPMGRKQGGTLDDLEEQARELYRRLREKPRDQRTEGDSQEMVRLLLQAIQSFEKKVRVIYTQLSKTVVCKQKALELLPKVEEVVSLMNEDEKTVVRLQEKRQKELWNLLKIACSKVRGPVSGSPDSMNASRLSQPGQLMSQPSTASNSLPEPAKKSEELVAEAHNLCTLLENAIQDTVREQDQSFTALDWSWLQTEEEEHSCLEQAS
# Chain of Sphingosine kinase 1 (Homo sapiens) (Q9NYA1 whole entry): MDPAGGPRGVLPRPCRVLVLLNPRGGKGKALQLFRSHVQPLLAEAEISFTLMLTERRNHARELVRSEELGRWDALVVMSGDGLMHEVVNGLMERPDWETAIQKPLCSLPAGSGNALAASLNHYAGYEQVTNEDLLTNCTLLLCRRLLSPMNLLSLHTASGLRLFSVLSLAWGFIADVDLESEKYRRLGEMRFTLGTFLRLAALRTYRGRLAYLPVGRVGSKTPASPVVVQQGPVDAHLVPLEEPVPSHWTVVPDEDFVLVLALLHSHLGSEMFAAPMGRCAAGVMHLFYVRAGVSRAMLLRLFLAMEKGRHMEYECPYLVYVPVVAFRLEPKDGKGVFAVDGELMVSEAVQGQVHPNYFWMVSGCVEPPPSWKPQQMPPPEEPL
# Chain of Inhibitor of nuclear factor kappa-B kinase subunit alpha (Homo sapiens) (O15111 whole entry): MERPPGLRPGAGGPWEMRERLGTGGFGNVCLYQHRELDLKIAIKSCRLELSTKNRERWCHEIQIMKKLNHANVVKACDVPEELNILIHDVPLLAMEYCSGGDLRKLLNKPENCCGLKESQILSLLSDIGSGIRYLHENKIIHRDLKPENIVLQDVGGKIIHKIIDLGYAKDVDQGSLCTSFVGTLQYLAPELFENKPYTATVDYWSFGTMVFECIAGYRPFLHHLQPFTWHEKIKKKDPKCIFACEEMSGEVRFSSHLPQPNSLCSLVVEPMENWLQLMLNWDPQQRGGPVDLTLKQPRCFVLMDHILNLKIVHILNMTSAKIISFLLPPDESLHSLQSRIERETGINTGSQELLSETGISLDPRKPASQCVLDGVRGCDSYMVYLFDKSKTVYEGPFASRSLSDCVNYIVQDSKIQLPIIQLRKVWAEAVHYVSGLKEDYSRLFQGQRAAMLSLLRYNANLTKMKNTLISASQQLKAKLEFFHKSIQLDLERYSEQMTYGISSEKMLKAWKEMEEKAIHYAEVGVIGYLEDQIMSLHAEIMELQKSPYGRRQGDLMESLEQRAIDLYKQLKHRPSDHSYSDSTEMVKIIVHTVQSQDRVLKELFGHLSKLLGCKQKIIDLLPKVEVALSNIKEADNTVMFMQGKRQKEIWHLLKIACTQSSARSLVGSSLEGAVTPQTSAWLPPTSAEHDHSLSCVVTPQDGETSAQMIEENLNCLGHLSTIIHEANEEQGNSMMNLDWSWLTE
# Chain of Mitogen-activated protein kinase 14 (Homo sapiens) (Q16539 whole entry): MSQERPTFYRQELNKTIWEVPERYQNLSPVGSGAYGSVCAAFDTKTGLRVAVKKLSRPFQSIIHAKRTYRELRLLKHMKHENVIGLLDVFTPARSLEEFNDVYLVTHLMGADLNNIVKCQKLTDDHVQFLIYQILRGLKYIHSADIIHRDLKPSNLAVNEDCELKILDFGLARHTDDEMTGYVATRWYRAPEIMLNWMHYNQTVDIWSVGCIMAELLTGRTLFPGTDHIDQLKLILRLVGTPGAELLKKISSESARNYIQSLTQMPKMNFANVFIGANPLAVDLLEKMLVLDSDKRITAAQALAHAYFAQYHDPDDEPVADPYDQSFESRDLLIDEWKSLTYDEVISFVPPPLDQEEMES
# Chain of Homeodomain-interacting protein kinase 4 (Homo sapiens) (Q8NE63 whole entry): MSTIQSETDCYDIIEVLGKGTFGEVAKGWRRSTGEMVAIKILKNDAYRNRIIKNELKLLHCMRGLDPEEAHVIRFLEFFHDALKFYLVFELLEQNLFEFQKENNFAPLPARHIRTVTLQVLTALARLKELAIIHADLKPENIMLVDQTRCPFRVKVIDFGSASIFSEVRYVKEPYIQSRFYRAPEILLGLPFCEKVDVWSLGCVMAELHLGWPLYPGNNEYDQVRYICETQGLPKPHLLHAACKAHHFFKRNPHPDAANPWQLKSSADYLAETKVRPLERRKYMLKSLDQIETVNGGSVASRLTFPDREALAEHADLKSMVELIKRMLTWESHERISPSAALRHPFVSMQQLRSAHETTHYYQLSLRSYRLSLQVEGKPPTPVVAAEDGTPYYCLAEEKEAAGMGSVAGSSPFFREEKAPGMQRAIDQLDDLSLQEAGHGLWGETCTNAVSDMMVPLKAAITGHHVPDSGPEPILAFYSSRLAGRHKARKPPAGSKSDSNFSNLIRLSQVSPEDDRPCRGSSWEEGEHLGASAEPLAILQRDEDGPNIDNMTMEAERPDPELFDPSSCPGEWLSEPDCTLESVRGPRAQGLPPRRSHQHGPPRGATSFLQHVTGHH
compound,measurement,setting,value
CNC(=O)Oc1cc(C)c(/C=C/c2cncc(C(=O)NC)c2)c(C)c1,inhibition,[1],1.71%
same,inhibition,[2],5.29%
same,inhibition,[3],1.23%
same,inhibition,[4],4.75%
same,inhibition,[5],-0.37%
same,inhibition,[6],1.2%
same,inhibition,[7],0.96%
same,inhibition,[8],3.81%
same,inhibition,[9],3.14%
same,inhibition,[10],2.28%
same,inhibition,[11],1.83%
same,inhibition,[12],2.04%
same,inhibition,[13],3.1%
same,inhibition,[14],2.72%
same,inhibition,[15],1.79%
same,inhibition,[16],1.43%
same,inhibition,[17],3.47%
same,inhibition,[18],3.16%
same,inhibition,[19],1.39%
same,inhibition,[20],2.35%
same,inhibition,[21],0.06%
same,inhibition,[22],2.61%
same,inhibition,[23],0.49%
same,inhibition,[24],1.7%
same,inhibition,[25],-1.34%
same,inhibition,[26],-4.31%
same,inhibition,[27],2.83%
same,inhibition,[28],2.08%
same,inhibition,[29],1.65%
same,inhibition,[30],0.21%
same,inhibition,[31],5.69%
same,inhibition,[32],3.41%
same,inhibition,[33],2.31%
same,inhibition,[34],0.63%
same,inhibition,[35],0.57%
same,inhibition,[36],19.7%
same,inhibition,[37],1.53%
same,inhibition,[38],0.66%
same,inhibition,[39],0.51%
same,inhibition,[40],-0.7%
same,inhibition,[41],3.06%
same,inhibition,[42],1.89%
same,inhibition,[43],2.27%
same,inhibition,[44],0.9%
same,inhibition,[45],2.1%
same,inhibition,[46],1.49%
same,inhibition,[47],2.52%
same,inhibition,[48],4.05%
same,inhibition,[49],-0.26%
same,inhibition,[50],1.16%
same,inhibition,[51],2.46%
same,inhibition,[52],2.99%
same,inhibition,[53],6.95%
same,inhibition,[54],4.01%
same,inhibition,[55],3.92%
same,inhibition,[56],2.75%
